High-throughput results from PubChem BioAssay.
This is a sample that favours compounds with a hit; in the whole collection about 0.83% have one here.
Six1-Eya2 blk: qHTS Assay for Inhibitors of the Six1/Eya2 Interaction | AID 651725, 2012 | activity change, % (no concentration beside the values) | AlphaScreen GST-Six1/His-Eya2 binding, biochemical; stronger effect = lower value | 360,000 tested, 0.56% active | Homeobox protein SIX1 (Homo sapiens) + Protein phosphatase EYA2 (Homo sapiens), …; in the data active = activity change below about -65%; inconclusive = mostly about -30% to -63%; note: % is set by controls: 0 for no effect and ±100 for the full control effect
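Compounds are tested against tagged Six1 and Eya2 proteins bridged by glutathione donor and nickel acceptor beads; after a one-hour incubation at 37 °C without light, AlphaScreen emission is recorded.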
Menin MLL FP FL: qHTS Assay for Inhibitors Targeting the Menin-MLL Interaction in MLL Related Leukemias: Competition With Fluorescein Labeled MLL-derived Peptide. Fluorescence polarization, fluorescein-MLL peptide displacement from menin. FP activity change, % at 61.4 µM. 290,000 tested, under 10 active; active = well fitted curve in the direction sought with a large enough effect in the polarisation, not every such curve was filed as active; inconclusive = small, poorly fitted or top-dose-only effect, or effect the other way, or a change in a side signal; inactive = no such curve, though single readings can be large or run the other way; the % refers to the polarisation; note: % of control where 0% means no effect
CtBP-E1A blk: qHTS Assay for Inhibitors of the CtBP/E1A Interaction | CtBP / adenovirus E1A interaction (AlphaScreen) | AlphaScreen GST-E1A/His-CtBP binding, 1536-well; stronger effect = lower value | activity change, % (test concentration not listed) | 340,000 tested, 0.49% active; in the data active = activity change below about -65%; inconclusive = mostly about -30% to -63%; note: % is set by controls: 0 for no effect and ±100 for the full control effect
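Homogeneous bead-based format: GST-tagged E1A captured on glutathione donor beads, His-tagged CtBP on nickel acceptor beads; compounds precede bead addition by 2 h at 37 °C.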
MLL CXXC-DNA inh: qHTS Fluorescence Polarization Assay for Inhibitors of MLL CXXC domain - DNA interaction; Histone-lysine N-methyltransferase 2A (Homo sapiens), Q03164; MLL-CXXC / FITC-HOXA9 DNA fluorescence polarization; Potency, µM (titrated, usually from 115 µM), for the others: top-dose activity change, negative = inhibition, usual class: inhibitors; 290,000 tested, 0.037% active; active = well fitted inhibition curve with a large enough effect in the polarisation, with a control signal flat, not every such curve was filed as active; inconclusive = small, poorly fitted or top-dose-only effect, or effect the other way, or a change in a side signal; inactive = no such curve, though single readings can be large or run the other way; the % refers to the polarisation; note: potency is the fitted concentration of half-maximal effect
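Steps: dispense CXXC domain solution (7 uM) → pin compounds or unlabeled HOX-A9 DNA control → 5 min ambient → add FLSN-HOX-A9 solution (50 nM) → spin → 30 min ambient → fluorescence polarization. Tris pH 7.5/NaCl/DTT/BSA buffer.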
GLS inh: qHTS for Inhibitors of Glutaminase (GLS) | Glutaminase kidney isoform, mitochondrial (Homo sapiens), O94925 | GLS enzymatic activity, qHTS titration | Potency, µM (series often up to 45.5 µM), inactives show at the top dose activity change, negative = inhibition, usual class: inhibitors | 410,000 tested, 0.21% active | AID 624170, 2012; note: potency is the fitted concentration of half-maximal effect; % is set by controls: 0 for no effect and ±100 for the full control effect
Target sequence (O94925 whole entry, looked up, canonical isoform): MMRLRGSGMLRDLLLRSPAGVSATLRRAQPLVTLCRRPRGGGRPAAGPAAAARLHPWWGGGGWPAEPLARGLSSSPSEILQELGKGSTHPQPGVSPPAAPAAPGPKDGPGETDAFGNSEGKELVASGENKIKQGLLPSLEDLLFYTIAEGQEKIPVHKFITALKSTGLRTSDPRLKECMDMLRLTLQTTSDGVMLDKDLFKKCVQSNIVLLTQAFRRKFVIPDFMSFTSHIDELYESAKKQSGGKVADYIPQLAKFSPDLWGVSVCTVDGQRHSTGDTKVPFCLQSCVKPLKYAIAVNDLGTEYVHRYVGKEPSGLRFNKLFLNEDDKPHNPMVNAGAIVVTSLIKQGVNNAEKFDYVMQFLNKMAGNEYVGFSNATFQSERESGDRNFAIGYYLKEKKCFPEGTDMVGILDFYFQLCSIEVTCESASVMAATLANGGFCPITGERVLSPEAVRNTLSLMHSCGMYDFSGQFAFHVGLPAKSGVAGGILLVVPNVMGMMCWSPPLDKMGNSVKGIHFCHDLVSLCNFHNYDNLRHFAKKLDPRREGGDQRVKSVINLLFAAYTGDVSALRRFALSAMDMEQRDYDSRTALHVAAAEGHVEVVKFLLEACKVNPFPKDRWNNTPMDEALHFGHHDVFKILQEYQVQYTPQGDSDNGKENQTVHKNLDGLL
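Human kidney-isoform GLS in 45 mM KH2PO4 pH 8.2, 0.02% Tween-20, with compound, started with 1mM L-Glutamine (added stock). Glutamate oxidase/HRP/Amplex red coupled fluorescence read at start and after 30 min at RT.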
Menin MLL FP TR: qHTS Assay for Inhibitors Targeting the Menin-MLL Interaction in MLL Related Leukemias: Competition With Texas Red Labeled MLL-derived Mutant Peptide | O00255 | Menin + Texas Red MLL mutant peptide, fluorescence polarization | Potency, µM (highest dose often 61.6 µM), inactives show at the highest dose FP activity change, negative = inhibition, hits mostly inhibitors | 270,000 tested, 0.23% active | AID 1768, 2009; active = well fitted inhibition curve with a large enough effect in the polarisation, with a control signal flat, not every such curve was filed as active; inconclusive = small, poorly fitted or top-dose-only effect, or effect the other way, or a change in a side signal; inactive = no such curve, though single readings can be large or run the other way; the % refers to the polarisation; note: potency is the fitted concentration of half-maximal effect; % of control where 0% means no effect
MLL CXXC Fl: qHTS Fluorescence Polarization (FP) Assay for Inhibitors of MLL CXXC domain - DNA interaction: Fluorescein FP; shares compounds with MLL CXXC-DNA inh; MLL CXXC-DNA binding, fluorescein FP; Potency, µM (doses to about 345 µM), inactives show at the top dose activity change, negative = inhibition, most hits filed as inhibitors; 200 tested, 70% active; note: potency is the fitted concentration of half-maximal effect; nearly all actives have a fitted effect of over 80% in size
MLL CXXC TxRed: qHTS Fluorescence Polarization (FP) Assay for Inhibitors of MLL CXXC domain - DNA interaction: Texas Red FP. MLL CXXC-DNA binding, Texas Red fluorescence polarization. 200 tested, 40% active. Potency, µM (doses to about 345 µM), for the others: at the top dose activity change, negative = inhibition, actives largely listed as inhibitors. shares compounds with MLL CXXC-DNA inh. AID 624161, 2012; note: potency is the fitted concentration of half-maximal effect; % is set by controls: 0 for no effect and ±100 for the full control effect; nearly all actives have a fitted effect of over 75% in size
MLL CXXC TRF: qHTS Fluorescence Polarization (FP) Assay for Inhibitors of MLL CXXC domain - DNA interaction: HTRF Assay; MLL CXXC-DNA binding, HTRF, biochemical; 210 tested, 30% active; shares compounds with MLL CXXC-DNA inh; Potency, µM (doses to about 172 µM), for inactives: at the top dose activity change, negative = inhibition, hits mostly inhibitors; note: % is set by controls: 0 for no effect and ±100 for the full control effect; nearly all actives have a fitted effect of over 80% in size
* = called active by the depositor; ? = inconclusive; . = no result given; [ ] = another dose, or the depositor's remark. Unless noted, calls come from the whole dose curve; as a rule, active = well fitted curve in the direction sought with a large enough effect; inconclusive = small, poorly fitted or top-dose-only effect, or another doubt; inactive = no such curve, though single readings can be large; an effect the other way counts as inactive or inconclusive.

SMILES	Six1-Eya2 blk	Menin MLL FP FL	CtBP-E1A blk	MLL CXXC-DNA inh	GLS inh	Menin MLL FP TR	MLL CXXC Fl	MLL CXXC TxRed	MLL CXXC TRF
CCN(C(=O)Cn1cnc2onc(-c3ccc(F)cc3)c2c1=O)c1ccc(OC)cc1	.	.	.	.	-14%	.	.	.	.
O=C(CN1CCN(c2ccccc2)CC1)N1CCc2ccccc21	3	11	-1	7%	24%	-16%	.	.	.
CC(=O)C1(O)Cc2c(O)c3c(c(O)c2C(OC2CC(N)C(O)C(C)O2)C1)C(=O)c1c(O)cccc1C3=O (centres undefined)	.	?	.	?	8%	?	4.5µM*	20µM*	270%
Cc1ccc(CNC(=O)C2CCN(c3nn4c(=O)cc(C)nc4s3)CC2)cc1	?	1	?	9%	3%	2%	.	.	.
COC(=O)C1Sc2[nH]c(=O)sc2C2c3ccccc3OC(=O)C12 (centres undefined)	-2	28	-1	-6%	.	11%	.	.	.
O=C1OC(/C(=C\Nc2ccc(F)cc2F)[N+](=O)[O-])c2ccccc21 (centres undefined)	11	1	3	?	0%	-6%	6%	126µM*	-3%
CO/N=C1/CC2(CC3CC(C/C=C(/C)CC(C)/C=C\C=C4\COC5C(O)C(C)=CC(C(=O)O3)C45O)O2)OC(/C(C)=C/C(C)C)C1C (centres undefined)	.	.	.	.	-2%	.	.	.	.
Cc1ccc(N2C(=O)CSC23C(=O)N(CC(=O)NCCc2ccccc2)c2ccccc23)cc1C (centres undefined)	.	.	.	.	5%	.	.	.	.
CCc1nnc(NC(=O)CSc2nnc(-c3ccc(NS(=O)(=O)c4ccccc4)cc3)o2)s1	-6	2	-15	?	15%	6%	?	9%	-11%
O=C(O)C1=CC(=C(c2ccc(O)c(C(=O)O)c2)c2ccc(O)c(C(=O)O)c2)C=CC1=O	.	7	.	10µM*	.	96%	13µM*	18µM*	2.4µM*
C/C=C\C1=CCCC1Nc1ncnc2ccc(-c3c(C)noc3C)cc12 (centres undefined)	.	2	.	.	.	10%	.	.	.
COc1ccccc1NC(=S)NC(C)=O	3	-4	10	?	1%	-1%	.	.	36%
O=C(O)CCN1C(=O)/C(=C\c2ccc(-c3nc4ccccc4s3)o2)SC1=S	?	?	-75*	?	?	28%	71µM*	50µM*	24µM*
COC(=O)c1ccccc1NC1=C/C(=N\S(=O)(=O)c2ccc(C(=O)O)cc2)c2ccccc2C1=O	?	.	-80*	16µM*	-7%	.	5µM*	142µM*	-72%
COC(=O)c1c(NC(=O)c2ccc(S(=O)(=O)N3CCCCC3)cc2)sc2c1CCN(C)C2	.	.	.	.	2%	.	.	.	.
COc1cc(/C=C2/C(=O)c3cccc([N+](=O)[O-])c3C2=O)c(Br)cc1O	-5	4	-6	28µM*	?	?	40µM*	80µM*	?
O=C(Nc1cccc(C(=O)Nc2ccc(S(=O)(=O)O)c3cc(S(=O)(=O)O)cc(S(=O)(=O)O)c23)c1)Nc1cccc(C(=O)Nc2ccc(S(=O)(=O)O)c3cc(S(=O)(=O)O)cc(S(=O)(=O)O)c23)c1	.	?	.	16µM*	.	21%	28µM*	100µM*	39µM*
O=C1C2C(c3ccccc3)CC=CC2[C@H](c2ccc(C(F)(F)F)cc2)N1Cc1ccccc1 (some centres undefined)	-2	-1	.	?	17%	.	22µM*	36%	195%
O=C(O)CCN1C(=O)/C(=C\c2ccncc2)SC1=S	1	2	.	35µM*	3%	28%	.	.	12%
CC/C(=N\Nc1ccc([N+](=O)[O-])cc1[N+](=O)[O-])c1ccc(O)cc1	-29	-6	.	8%	-1%	?	.	.	.
Nc1nc2c(s1)CCc1c-2cnn1-c1ccccc1	-17	-1	.	32µM*	-8%	-18%	?	?	31µM*
CO[C@@H]1COC(=O)C/C=C\[C@H](C)COC(=O)[C@H](Cc2ccccc2)NC(=O)C/C=C\[C@H]1C	.	-1[11.7 µM]	.	.	.	-17%[11.7 µM]	.	.	.
CCc1ccc(S(=O)(=O)/N=C2\C=C(Nc3ccc(C(=O)O)cc3)C(=O)c3ccccc32)cc1	-30	-13	?	13µM*	-11%	?	40µM*	?	158%
CCc1ccc(-n2c(=O)c3c4c(sc3n(CC(=O)NCCCOC)c2=O)CCCC4)cc1	.	.	.	.	-2%	.	.	.	.
Cc1cc(-c2ccccc2)c2c3c(c(-c4ccccc4)n2n1)c(=O)n(C)c(=O)n3C	1	?	20	50µM*	-6%	4%	-43%	16%	9%
C#CCOCCOCCOCCNc1nc(N2CCN(C(=O)[C@H](CCCCN)n3cc([C@@H](N)C(C)CC)nn3)CC2)nc(N2CCN(C(=O)[C@H](CCCCN)n3cc([C@@H](N)CO)nn3)CC2)n1 (some centres undefined)	.	-6	.	79µM*	.	-4%	5.6µM*	4%	-1%
CCOC(=O)CSc1nc2c(sc(=S)n2-c2ccc(OCC)cc2)c(=O)[nH]1	-8	-3	-12	27%	-15%	?	.	.	.
COC(=O)/C(C(C)=O)=C(\C=C\N(C)C)N(C)C	2	0	4	8%	-4%	8%	.	.	.
COc1cccc(/C=C2/C(=O)NN(c3ccc(Br)cc3)C2=O)c1O	2	-1	.	?	16%	?	100µM*	?	-5%
